# Several values for one entry are separate records, joined by “and”; a condition that tells them apart may be missing. Equal entries are not always repeated. Hit rate of the full screen: of about 2,400 compounds, about 1,400 (58%) were called active. The set was probably picked from earlier hits. The list shows a part of the results. A number with no mark means an inactive call.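 How the source made its calls: active means inhibition of 30% or more at any tested dose; inconclusive means primary hits over the limit that were never retested; inactive means the rest.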
# Assay: ADP Hunter readout inhibition without MgcRacGAP – biochemical, coupled enzyme counter-screen, artefact control for MgcRacGAP inhibitor project, dose response (AID 624351);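 further: signal is the ADP detection kit reading of free GDP without any GAP enzyme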;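 on inhibition: 0% = median positive control wells and 100% = median negative control wells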
# Details: fluorescence, no MgcRacGAP; series mostly up to 80 µM; inhibition: at the top concentration
SMILES,IC50,inhibition
COc1cc(N2CCOCC2)ccc1/C=C1\C(=O)NC(=O)N(Cc2ccc3c(c2)OCO3)C1=O,,4.02%
Cc1cc(-c2ccc(N)c(C)c2)ccc1N,14.2 µM (active),
CN1CCN(c2ccc(N)cc2)CC1,42.7 µM (active),
Cc1cc(/C=C2\C(=O)NC(=O)N(c3cccc(F)c3)C2=O)c(C)n1-c1cc(C(=O)O)cc(C(=O)O)c1,,-5.74%
COP(=S)(OC)SCn1nnc2ccccc2c1=O,,3.35%
COc1cc(/C=C2/C(=O)NC(=O)N(c3ccccc3)C2=O)ccc1O,,20.2%
C1=Cc2ccccc2Nc2ccccc21,12.4 µM (active),
NCCc1cc(O)c(O)cc1O,,-8.6% [at 5 µM] and -17.1% [at 5 µM]
COc1ccc(N2CC2c2ccncc2)cc1 (stereo not given),,15.4%
O=C1NC(=O)C(=Cc2c(Cl)cccc2Cl)C(=O)N1,,2.89%
COc1ccc(-n2c(/C=C/c3ccc(O)c(OC)c3)nc3ccccc3c2=O)cc1,43.2 µM (active),
O=C(COc1ccccc1)N1CCN(CC2CC3C=CC2C3)CC1 (stereo not given),,10.5%
Cc1cccc(N2C(=O)/C(=C/c3ccc(CN(CCC#N)S(C)(=O)=O)o3)C(=O)NC2=S)c1,,-15.4%
Cc1ccc2c(C)c3ccc4ccccc4c3c[n+]2c1,,17.8%
O=C1NC(=O)N(CCC2=CCCCC2)C(=O)/C1=C/c1ccc(O)cc1,,-1.03%
O=C1CN(O)C(c2ccccc2)=c2cc(Br)ccc2=N1,,-8.57%
O=C1NC(=O)C(=Cc2ccco2)C(=O)N1,,1.13%
Cc1ccccc1N1C(=O)NC(=O)/C(=C\c2cnn(-c3ccccc3)c2)C1=O,,0.64%
CCc1ccc(N2C(=O)NC(=O)/C(=C\c3cc(C)n(-c4cc(C(=O)O)cc(C(=O)O)c4)c3C)C2=O)cc1,,-1.7%
O=[N+]([O-])c1ccc2c(c1)Cc1cc(O)ccc1-2,24.5 µM (active),
Nc1ccc(Sc2ccc(N)cc2)cc1,10.4 µM (active),
COc1cc(C=C2C(=O)NC(=O)NC2=O)ccc1OCc1ccc([N+](=O)[O-])cc1,,3.37%
Cn1cccc1/C=C1\C(=O)NC(=O)N(Cc2ccco2)C1=O,,4.1%
CN(C)c1ccc(NC(=O)CN2C(=O)CN=C(c3ccccc3)c3ccccc32)cc1,73.3 µM (active),
O=C(O)CCn1cc(C=C2C(=O)NC(=S)NC2=O)c(-c2cccc(Br)c2)n1,,2.64%
CC1CCCCN1Cc1cccnc1 (stereo not given),,21.8%
Cc1cccc(OCC(=O)N2CCN(Cc3ccncc3)CC2)c1,,26.2%
COc1ccccc1N1CCN(Cc2cccc(Br)c2)CC1,,15.7%

SMILES,IC50,inhibition
COc1ccc(CCNCc2ccccc2)cc1,,14.1%
Nc1ccc(-c2ccc(N)cc2)cc1,8 µM (active),
O=C(COc1ccccc1)N1CCN(C2CCCC2)CC1,,18.8%
CN(C)C1C(=O)C(C(N)=O)=C(O)C2(O)C(=O)C3=C(O)c4c(O)cccc4C(C)(O)C3C(O)C12 (stereo not given),,-11.3%
CN1C2CCC1/C(=C/c1ccccn1)C(=O)/C2=C\c1ccccn1,,1.44%
COc1ccccc1OCC#CCN1CCCC(C)C1 (stereo not given),,14.2%
Cc1nn(CCC#N)c2c1P(=S)(N1CCCC1)OC(c1ccc(F)cc1)=N2 (stereo not given),,2.38%
O=C1NC(=O)C(=Cc2coc3ccc(O)cc3c2=O)C(=O)N1,,6.5%
Cc1cc(N(C)C)ccc1N=Nc1ccc(N)cc1,33.7 µM (active),
CC1=NCCc2c1[nH]c1cc(O)ccc21,10.2 µM (active),
C=CCN1C(=O)/C(=C/c2ccc(Br)s2)C(=O)NC1=S,,1.24%
CSc1nc(N)c(N=Nc2ccc([As](=O)(O)O)cc2)c(=O)[nH]1,,5.1%
COc1cc(CNCCc2ccc3c(c2)OCO3)cc(OC)c1OC,,18%
Cc1ccc(OCC(=O)N2CCN(Cc3ccc([N+](=O)[O-])cc3)CC2)cc1,,11.2%
NC(N)=N/N=C/c1ccc(N(c2ccccc2)c2ccccc2)cc1,,9.2%
O=C1NC(=O)N(c2ccccc2)C(=O)/C1=C/c1coc2ccc(O)cc2c1=O,,7.15%
O=P1(c2ccccc2)Nc2ccccc2N1c1ccccc1 (stereo not given),29.5 µM (active),
COc1ccc(CNCCc2ccc(Cl)cc2)c(OC)c1OC,,15.8%
Cc1cc(/C=C2\C(=O)NC(=O)N(c3ccc(Br)cc3)C2=O)c(C)n1-c1cc(C(=O)O)cc(C(=O)O)c1,,-1.86%
COc1ccc(OC)c(N2C(=O)NC(=O)/C(=C/c3ccc([N+](=O)[O-])s3)C2=O)c1,,4.62%
O=C(COc1ccc2ccccc2c1)N1CCN(Cc2ccncc2)CC1,,27%
Clc1ccc(OCC#CCN2CCCCCC2)cc1,,12.5%
C=CCN1C(=O)NC(=O)/C(=C/C=C/c2ccccc2)C1=O,,-1.77%
COc1ccc(CCNCc2cccc(C(F)(F)F)c2)cc1OC,,7.61%
O=C(O)CCn1cc(C=C2C(=O)NC(=O)NC2=O)c(-c2ccc(Br)cc2)n1,,2%
CCN1CCN(c2ccc(N)c(C)c2)CC1,45.2 µM (active),
COc1ccc(Br)cc1CNCCc1cccc(Cl)c1,,18.7%

# Source: PubChem BioAssay AID624351 (Southern Research Specialized Biocontainment Screening …, 2012)
